According to PubChem BioAssay (EPA / NIEHS):
Inconclusive results are not listed. The source made the active and inactive calls. Rule for the calls, unless noted: active = hit-call score of the fitted dose curve at least 0.9, where 1 is the maximum; inactive = score below 0.9.

Assays:
[1] = ATG_TAL_CIS: Attagene CIS-FACTORIAL HepG2 Assay for human TAL Basal Promoter (AID 2282966); conditions: HepG2 Attagene cis-factorial TAL promoter reporter; actives raise or lower the signal;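 note: background control endpoint measuring basal TAL promoter reporter mRNA not a specific factor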
Outline: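 Background-control endpoint: basal TAL promoter reporter transcripts in transiently transfected HepG2, measured 24 h after dosing. Read-out by RT-PCR with fluorescent primer extension and capillary electrophoresis; gain or loss of signal fitted relative to DMSO.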

[2] = ATG_TGFb_CIS: Attagene CIS-FACTORIAL HepG2 Assay for human Transforming Growth Factor (TGF) (AID 2282967); conditions: HepG2 Attagene CIS TGFb reporter, mRNA transcription; actives raise or lower the signal
Outline: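 Multiplexed cis-reporter HepG2 system, 24 h treatment; mRNA induction read by fluorescence after RT-PCR and CE; DMSO negative control, bidirectional curve fitting.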

[3] = ATG_VDRE_CIS: Attagene CIS-FACTORIAL HepG2 Assay for human Vitamin D Receptor Element (VDRE) (AID 2282968); conditions: HepG2 VDRE cis-reporter transcription, actives raise or lower the signal
Outline: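 Transfected HepG2 reporter cells, chemical treatment 24 h. RNA isolated, cDNA amplified with reporter-specific primers, products analysed by capillary electrophoresis. Endpoint fitted in both directions versus DMSO.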

[4] = molecular target: Estrogen receptor (Homo sapiens) (UniProt P03372); test: ATG_ERa_TRANS: Attagene TRANS-FACTORIAL HepG2 Assay for human Estrogen Receptor alpha (ERa) (AID 2282970; active = hit-call score of the fitted dose curve at least 0.9, where 1 is the maximum); conditions: HepG2 Attagene TRANS ERa GAL4 reporter, mRNA
Chain of Estrogen receptor (Homo sapiens) (P03372 whole entry, looked up, the tested form may be a part): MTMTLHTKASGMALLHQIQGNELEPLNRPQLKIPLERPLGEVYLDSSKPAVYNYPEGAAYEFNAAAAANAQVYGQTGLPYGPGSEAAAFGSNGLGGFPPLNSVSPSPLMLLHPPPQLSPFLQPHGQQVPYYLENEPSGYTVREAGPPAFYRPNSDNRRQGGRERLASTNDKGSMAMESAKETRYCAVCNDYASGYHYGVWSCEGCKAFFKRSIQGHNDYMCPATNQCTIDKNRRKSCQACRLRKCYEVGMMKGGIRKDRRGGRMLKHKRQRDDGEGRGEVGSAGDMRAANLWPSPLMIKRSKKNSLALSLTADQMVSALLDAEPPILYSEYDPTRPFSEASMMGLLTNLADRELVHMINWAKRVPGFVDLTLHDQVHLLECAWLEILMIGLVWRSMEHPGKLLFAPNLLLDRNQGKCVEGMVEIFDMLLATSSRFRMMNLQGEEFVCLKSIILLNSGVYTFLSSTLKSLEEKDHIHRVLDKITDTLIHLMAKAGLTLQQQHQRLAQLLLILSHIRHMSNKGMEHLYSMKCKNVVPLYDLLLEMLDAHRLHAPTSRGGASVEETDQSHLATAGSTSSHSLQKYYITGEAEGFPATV
Outline: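 Reporter transcripts were measured 24 h after dosing by RT-PCR with fluorescent primer extension and capillary electrophoresis. The system is transiently transfected HepG2 expressing exogenous NR-Gal4 chimeras driving GAL4-UAS reporters; DMSO is the baseline.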

[5] = molecular target: X-box-binding protein 1 (Homo sapiens) (UniProt P17861); test: ATG_Xbp1_CIS: Attagene CIS-FACTORIAL HepG2 Assay for human X-box Binding Protein 1 (XBP1) (AID 2282972); conditions: HepG2 XBP1 cis-element reporter, Attagene multiplex; actives raise or lower the signal
Chain of X-box-binding protein 1 (Homo sapiens) (P17861 whole entry, looked up, the tested form may be a part): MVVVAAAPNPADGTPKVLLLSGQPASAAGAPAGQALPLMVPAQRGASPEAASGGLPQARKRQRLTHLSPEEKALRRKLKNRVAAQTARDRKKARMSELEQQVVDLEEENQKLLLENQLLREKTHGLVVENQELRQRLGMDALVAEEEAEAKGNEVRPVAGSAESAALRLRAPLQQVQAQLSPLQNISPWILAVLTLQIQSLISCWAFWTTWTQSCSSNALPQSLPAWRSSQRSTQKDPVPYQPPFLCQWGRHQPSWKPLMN
Outline: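 Read-out: fluorescent reporter mRNA fragments resolved by capillary electrophoresis after RT-PCR. Human HepG2 liver cells carried transfected cis-promoter reporter units and were exposed to chemicals for 24 hours. Gain or loss of signal fitted relative to DMSO baseline.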

[6] = ATG_GAL4_TRANS: Attagene TRANS-FACTORIAL HepG2 Assay for GAL4 (Internal Marker) (AID 2282976; active = hit-call score of the fitted dose curve at least 0.9, where 1 is the maximum); conditions: HepG2 Attagene TRANS GAL4 internal marker reporter
Outline: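 In transfected human HepG2 liver cells dosed 24 h, GAL4 reporter mRNA serves as a baseline marker. Detection by RT-PCR with fluorescent capillary electrophoresis, activity fitted upward relative to DMSO.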

[7] = ATG_M_06_TRANS: Attagene TRANS-FACTORIAL HepG2 Assay for M06 Transcription Factor (Internal Marker) (AID 2282983; active = hit-call score of the fitted dose curve at least 0.9, where 1 is the maximum;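 for outcome: reporter transcript level by RT-PCR then capillary electrophoresis fluorescence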); conditions: HepG2 Attagene TRANS M06 internal marker reporter
Outline: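 Background-control reporter readout: after 24 h chemical exposure of transiently transfected HepG2 (GAL4-UAS reporter units), mRNA quantified by RT-PCR with fluorescent labeling and capillary electrophoresis. Gain-of-signal fitting against DMSO baseline.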

[8] = ATG_M_32_TRANS: Attagene TRANS-FACTORIAL HepG2 Assay for M32 Transcription Factor (Internal Marker) (AID 2282984; active = hit-call score of the fitted dose curve at least 0.9, where 1 is the maximum); conditions: HepG2 Attagene TRANS M32 internal marker reporter
Outline: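 Fluorescence-detected mRNA induction, HepG2 liver cells, 24 h after dosing. Multiple GAL4-UAS reporter units introduced by transient transfection; background-control endpoint analysed for gain of signal against DMSO.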

[9] = molecular target: Transcriptional activator Myb (Homo sapiens) (UniProt P10242); test: ATG_Myb_CIS: Attagene CIS-FACTORIAL HepG2 Assay for human Myeloblastosis (Myb) Proto-Oncogene Transcription Factor (AID 2282986); conditions: HepG2 Attagene CIS-FACTORIAL Myb reporter transcription; actives raise or lower the signal
Chain of Transcriptional activator Myb (Homo sapiens) (P10242 whole entry, looked up): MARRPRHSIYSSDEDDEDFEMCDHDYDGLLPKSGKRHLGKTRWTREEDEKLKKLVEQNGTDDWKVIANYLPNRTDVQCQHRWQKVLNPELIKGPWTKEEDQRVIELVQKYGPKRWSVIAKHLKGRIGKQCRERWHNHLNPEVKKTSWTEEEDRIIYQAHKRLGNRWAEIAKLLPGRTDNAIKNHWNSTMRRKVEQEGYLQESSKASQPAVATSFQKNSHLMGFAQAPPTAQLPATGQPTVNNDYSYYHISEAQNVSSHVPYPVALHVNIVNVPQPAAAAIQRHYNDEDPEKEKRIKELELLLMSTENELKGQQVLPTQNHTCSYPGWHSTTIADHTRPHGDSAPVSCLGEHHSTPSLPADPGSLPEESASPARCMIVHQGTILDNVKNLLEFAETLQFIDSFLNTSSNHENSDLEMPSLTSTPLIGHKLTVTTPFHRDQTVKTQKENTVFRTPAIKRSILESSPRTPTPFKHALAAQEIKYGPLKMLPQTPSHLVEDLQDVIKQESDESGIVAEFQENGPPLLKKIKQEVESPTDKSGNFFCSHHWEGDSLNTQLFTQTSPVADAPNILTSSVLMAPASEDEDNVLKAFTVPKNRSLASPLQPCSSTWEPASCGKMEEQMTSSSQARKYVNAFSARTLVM
Outline: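 Fluorescence signals from capillary electrophoresis of RT-PCR-amplified reporter cDNA give the read-out. Cells: HepG2 transfected with multiple cis-regulated reporter units. Exposure lasts 24 hours; DMSO defines baseline for gain or loss of signal.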

[10] = molecular target: Nuclear respiratory factor 1 (Homo sapiens) (UniProt Q16656); test: ATG_NRF1_CIS: Attagene CIS-FACTORIAL HepG2 Assay for human Nuclear Respiratory Factor 1 (NRF1) Orphan Gene (AID 2282987); conditions: HepG2 NRF1 cis-element reporter, Attagene multiplex; actives raise or lower the signal
Chain of Nuclear respiratory factor 1 (Homo sapiens) (Q16656 whole entry, looked up): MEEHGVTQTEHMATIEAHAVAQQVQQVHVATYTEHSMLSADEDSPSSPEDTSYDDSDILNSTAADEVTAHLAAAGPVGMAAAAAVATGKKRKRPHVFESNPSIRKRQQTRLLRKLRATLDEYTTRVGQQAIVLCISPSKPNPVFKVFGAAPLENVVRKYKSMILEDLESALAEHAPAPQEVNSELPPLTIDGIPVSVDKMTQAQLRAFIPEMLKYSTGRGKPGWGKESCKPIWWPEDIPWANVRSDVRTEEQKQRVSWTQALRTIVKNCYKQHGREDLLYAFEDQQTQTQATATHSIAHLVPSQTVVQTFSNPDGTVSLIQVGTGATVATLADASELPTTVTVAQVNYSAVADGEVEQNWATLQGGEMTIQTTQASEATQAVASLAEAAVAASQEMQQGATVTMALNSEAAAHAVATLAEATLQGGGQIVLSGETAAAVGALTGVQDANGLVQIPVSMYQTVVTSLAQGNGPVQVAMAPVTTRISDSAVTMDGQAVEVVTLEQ
Outline: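 Transcriptional reporter readout, one component of a 52-endpoint multiplexed HepG2 panel. Exposure 24 h; mRNA detected via RT-PCR and fluorescent capillary electrophoresis; fitting in both directions against DMSO.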

[11] = molecular target: Glucocorticoid receptor (Homo sapiens) (UniProt P04150); test: ATG_GR_TRANS: Attagene TRANS-FACTORIAL HepG2 Assay for human Glucocorticoid Receptor (GR) (AID 2282978; active = hit-call score of the fitted dose curve at least 0.9, where 1 is the maximum;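 note: activators score as hits since higher reporter transcript over DMSO is fitted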); conditions: HepG2 Attagene TRANS GR reporter, mRNA transcription
Chain of Glucocorticoid receptor (Homo sapiens) (P04150 whole entry, looked up, the tested form may be a part): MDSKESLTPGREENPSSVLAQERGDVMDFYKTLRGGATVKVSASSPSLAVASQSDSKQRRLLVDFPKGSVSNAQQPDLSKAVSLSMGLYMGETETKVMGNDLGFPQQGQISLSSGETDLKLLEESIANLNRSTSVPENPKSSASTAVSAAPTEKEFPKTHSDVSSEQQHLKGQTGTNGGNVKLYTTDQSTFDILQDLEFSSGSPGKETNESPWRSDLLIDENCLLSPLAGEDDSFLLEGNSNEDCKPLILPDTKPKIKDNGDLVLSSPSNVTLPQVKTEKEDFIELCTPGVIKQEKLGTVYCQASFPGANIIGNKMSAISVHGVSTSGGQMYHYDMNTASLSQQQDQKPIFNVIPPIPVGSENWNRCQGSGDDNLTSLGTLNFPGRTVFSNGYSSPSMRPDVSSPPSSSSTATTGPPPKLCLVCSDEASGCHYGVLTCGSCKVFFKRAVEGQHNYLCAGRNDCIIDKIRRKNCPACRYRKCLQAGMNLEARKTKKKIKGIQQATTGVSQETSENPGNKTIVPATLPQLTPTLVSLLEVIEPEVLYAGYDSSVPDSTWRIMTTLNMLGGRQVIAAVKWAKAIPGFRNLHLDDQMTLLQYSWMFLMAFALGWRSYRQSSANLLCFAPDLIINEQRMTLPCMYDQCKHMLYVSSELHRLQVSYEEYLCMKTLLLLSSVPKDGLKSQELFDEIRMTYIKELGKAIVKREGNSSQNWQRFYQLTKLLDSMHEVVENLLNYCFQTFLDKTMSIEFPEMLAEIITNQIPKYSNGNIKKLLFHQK
Outline: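 Measurement of GAL4-UAS-driven reporter mRNA in human HepG2 liver cells 24 h post-dosing, using RT-PCR with fluorescent labelling and capillary electrophoresis; the transfected constructs report exogenous NR-GAL4 chimera activity, fitted upward against DMSO.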

[12] = molecular target: Bile acid receptor (Homo sapiens) (UniProt Q96RI1); test: ATG_FXR_TRANS: Attagene TRANS-FACTORIAL HepG2 Assay for Farnesoid X Receptor (FXR) (AID 2282979; active = hit-call score of the fitted dose curve at least 0.9, where 1 is the maximum;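 note: hits raise reporter mRNA above DMSO so AC50 marks FXR activation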); conditions: HepG2 Attagene TRANS FXR-GAL4 reporter transcription
Chain of Bile acid receptor (Homo sapiens) (Q96RI1 whole entry, looked up, the tested form may be a part): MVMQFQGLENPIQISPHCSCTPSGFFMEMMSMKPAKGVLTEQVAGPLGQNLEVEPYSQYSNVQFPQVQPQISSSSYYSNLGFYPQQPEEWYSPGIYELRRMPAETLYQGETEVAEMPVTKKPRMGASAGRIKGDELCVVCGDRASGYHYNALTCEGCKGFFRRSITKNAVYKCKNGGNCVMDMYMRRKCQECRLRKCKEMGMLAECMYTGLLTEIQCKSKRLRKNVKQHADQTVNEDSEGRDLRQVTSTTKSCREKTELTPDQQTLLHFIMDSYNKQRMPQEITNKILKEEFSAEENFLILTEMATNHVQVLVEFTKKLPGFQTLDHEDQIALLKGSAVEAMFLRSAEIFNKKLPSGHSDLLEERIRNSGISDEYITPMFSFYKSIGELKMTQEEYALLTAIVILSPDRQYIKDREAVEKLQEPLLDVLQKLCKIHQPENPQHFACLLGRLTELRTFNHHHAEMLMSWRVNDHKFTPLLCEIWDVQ
Outline: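 Reporter transcripts from transfected HepG2 cells were measured 24 h after dosing, using RT-PCR with capillary electrophoresis of 6-FAM-labelled fragments. The read-out reflects activity of exogenous FXR-Gal4 chimera on GAL4-UAS units, with induction relative to DMSO.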

[13] = molecular target: Oxysterols receptor LXR-alpha (Homo sapiens) (UniProt Q13133); test: ATG_LXRa_TRANS: Attagene TRANS-FACTORIAL HepG2 Assay for human Liver X Receptor alpha (LXRa) (AID 2282980; active = hit-call score of the fitted dose curve at least 0.9, where 1 is the maximum); conditions: HepG2 Attagene TRANS reporter, LXRa transactivation
Chain of Oxysterols receptor LXR-alpha (Homo sapiens) (Q13133 whole entry, looked up, the tested form may be a part): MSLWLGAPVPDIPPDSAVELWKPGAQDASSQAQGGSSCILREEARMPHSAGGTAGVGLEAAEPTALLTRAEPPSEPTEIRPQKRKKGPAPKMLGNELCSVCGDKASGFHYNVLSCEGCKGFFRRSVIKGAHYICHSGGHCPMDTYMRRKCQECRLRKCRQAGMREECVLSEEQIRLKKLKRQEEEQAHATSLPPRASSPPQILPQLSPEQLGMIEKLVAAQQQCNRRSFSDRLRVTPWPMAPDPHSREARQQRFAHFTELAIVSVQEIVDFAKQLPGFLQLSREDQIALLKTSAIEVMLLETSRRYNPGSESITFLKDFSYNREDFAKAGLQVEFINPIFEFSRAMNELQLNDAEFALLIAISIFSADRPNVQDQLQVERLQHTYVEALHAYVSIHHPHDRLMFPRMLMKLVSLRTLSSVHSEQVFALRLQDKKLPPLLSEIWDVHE
Outline: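 Chemical-induced reporter mRNA measured by RT-PCR with fluorescent labelling and capillary electrophoresis after 24 h dosing of transiently transfected HepG2 cells expressing exogenous NR-Gal4 chimeras; increases scored against DMSO baseline.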

[14] = molecular target: Oxysterols receptor LXR-beta (Homo sapiens) (UniProt P55055); test: ATG_LXRb_TRANS: Attagene TRANS-FACTORIAL HepG2 Assay for human Liver X Receptor beta (LXRb) (AID 2282981; active = hit-call score of the fitted dose curve at least 0.9, where 1 is the maximum); conditions: HepG2 Attagene TRANS GAL4-LXRb reporter, mRNA
Outline: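 Liver-derived HepG2 cells transfected with Gal4-responsive reporters were dosed for 24 h. Activation was scored as rise in reporter mRNA, by RT-PCR and capillary electrophoresis, above DMSO baseline.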

[15] = molecular target: Hepatocyte nuclear factor 4-alpha (Homo sapiens) (UniProt P41235); test: ATG_HNF4a_TRANS: Attagene TRANS-FACTORIAL HepG2 Assay for human Hepatocyte Nuclear Factor 4 alpha (HNF4a) (AID 2282982; active = hit-call score of the fitted dose curve at least 0.9, where 1 is the maximum); conditions: HepG2 HNF4a transactivation reporter, mRNA readout
Chain of Hepatocyte nuclear factor 4-alpha (Homo sapiens) (P41235 whole entry, looked up, the tested form may be a part): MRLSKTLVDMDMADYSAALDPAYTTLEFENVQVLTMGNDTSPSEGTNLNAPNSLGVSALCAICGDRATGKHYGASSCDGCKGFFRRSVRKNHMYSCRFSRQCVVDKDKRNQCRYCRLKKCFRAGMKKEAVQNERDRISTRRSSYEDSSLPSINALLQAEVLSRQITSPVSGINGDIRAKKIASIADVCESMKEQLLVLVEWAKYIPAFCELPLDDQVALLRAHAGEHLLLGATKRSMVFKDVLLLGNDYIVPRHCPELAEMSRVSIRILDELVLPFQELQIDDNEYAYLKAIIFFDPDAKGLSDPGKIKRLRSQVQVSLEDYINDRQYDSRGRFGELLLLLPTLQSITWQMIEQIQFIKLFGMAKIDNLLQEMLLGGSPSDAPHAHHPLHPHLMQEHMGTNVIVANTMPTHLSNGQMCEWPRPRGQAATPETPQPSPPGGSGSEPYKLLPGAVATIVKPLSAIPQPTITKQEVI
Outline: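 Using HepG2 liver cells transfected with GAL4-UAS reporter units, chemical-induced mRNA increases were assessed after 24 hours. Fluorescent RT-PCR fragments were separated by capillary electrophoresis and compared with DMSO negative controls.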

[16] = molecular target: Nuclear receptor subfamily 4 group A member 2 (Homo sapiens) (UniProt P43354); test: ATG_NURR1_TRANS: Attagene TRANS-FACTORIAL HepG2 Assay for human Nuclear Receptor Related Protein 1 (NURR1) (AID 2282985; active = hit-call score of the fitted dose curve at least 0.9, where 1 is the maximum); conditions: HepG2 Attagene TRANS reporter, mRNA readout
Chain of Nuclear receptor subfamily 4 group A member 2 (Homo sapiens) (P43354 whole entry, looked up, the tested form may be a part): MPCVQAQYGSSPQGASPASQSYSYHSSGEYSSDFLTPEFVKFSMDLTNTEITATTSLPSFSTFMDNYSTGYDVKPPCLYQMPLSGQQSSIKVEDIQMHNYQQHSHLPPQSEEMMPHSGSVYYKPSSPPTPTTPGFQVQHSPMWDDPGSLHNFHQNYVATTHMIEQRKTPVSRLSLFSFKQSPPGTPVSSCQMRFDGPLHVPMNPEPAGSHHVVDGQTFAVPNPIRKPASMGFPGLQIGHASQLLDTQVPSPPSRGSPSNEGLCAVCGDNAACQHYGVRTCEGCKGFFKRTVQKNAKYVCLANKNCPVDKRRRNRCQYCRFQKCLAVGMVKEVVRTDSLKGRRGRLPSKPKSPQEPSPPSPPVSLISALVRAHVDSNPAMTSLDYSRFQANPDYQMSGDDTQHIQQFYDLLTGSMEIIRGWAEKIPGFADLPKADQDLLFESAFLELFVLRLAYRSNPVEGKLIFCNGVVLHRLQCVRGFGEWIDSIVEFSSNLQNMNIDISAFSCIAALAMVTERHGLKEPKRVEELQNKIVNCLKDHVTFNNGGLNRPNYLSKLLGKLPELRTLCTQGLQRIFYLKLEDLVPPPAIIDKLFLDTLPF
Outline: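 Chimeric NR-Gal4 proteins were expressed in human HepG2 cells bearing GAL4-UAS reporter units, and induced reporter mRNA was quantified 24 h post-dosing by RT-PCR and capillary electrophoresis.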

[17] = molecular target: Steroid hormone receptor ERR1 (Homo sapiens) (UniProt P11474); test: ATG_ERRa_TRANS: Attagene TRANS-FACTORIAL HepG2 Assay for human Estrogen-Related Receptor alpha (ERRa) (AID 2282971; active = hit-call score of the fitted dose curve at least 0.9, where 1 is the maximum); conditions: HepG2 Attagene TRANS reporter, ERRa transactivation
Outline: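 Reporter transcripts from ERRa-Gal4 chimera activity measured in transiently transfected human HepG2 cells 24 hours after dosing, using RT-PCR with 6-FAM primer extension, HpaI digestion and capillary electrophoresis; DMSO is baseline.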

[18] = ATG_M_19_TRANS: Attagene TRANS-FACTORIAL HepG2 Assay for M19 Transcription Factor (Internal Marker) (AID 2282974; active = hit-call score of the fitted dose curve at least 0.9, where 1 is the maximum); conditions: HepG2 Attagene TRANS-FACTORIAL M19 internal marker reporter
Outline: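 Measured here: internal-marker reporter transcript from HepG2 cells transfected with MRTUs, harvested at 24 h. cDNA PCR products were 6-FAM labelled by primer extension, cut with HpaI for 2 h at 37 C, and resolved by CE.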

O=[N+]([O-])c1ccc(CO)cc1
outcome [1]: inactive | outcome [2]: inactive | outcome [3]: inactive | outcome [4]: inactive | outcome [5]: inactive | outcome [6]: inactive | outcome [7]: inactive | outcome [8]: inactive | outcome [9]: inactive | outcome [10]: inactive

CC(C)c1ccc2c(c1)CC[C@H]1[C@](C)(CN)CCC[C@]21C
outcome [1]: inactive | outcome [2]: inactive | AC50 [3]: 5.66 µM (active) | outcome [4]: inactive | AC50 [5]: 5.24 µM (active) | outcome [11]: inactive | outcome [12]: inactive | outcome [13]: inactive | outcome [14]: inactive | outcome [15]: inactive | AC50 [7]: 5.45 µM (active) | outcome [16]: inactive | outcome [9]: inactive | outcome [10]: inactive

CC(C)c1ccc2c(C(C)C)cc(C(C)C)c(S(=O)(=O)O)c2c1
outcome [1]: inactive | outcome [2]: inactive | AC50 [3]: 8.94 µM (active) | AC50 [4]: 45.4 µM (active) | outcome [5]: inactive | outcome [6]: inactive | outcome [12]: inactive | outcome [8]: inactive | AC50 [16]: 48 µM (active) | outcome [9]: inactive | outcome [10]: inactive

C=CCOCC(O)CCl (stereo not given)
outcome [1]: inactive | outcome [2]: inactive | AC50 [3]: 34.8 µM (active) | outcome [4]: inactive | outcome [5]: inactive | outcome [6]: inactive | outcome [11]: inactive | outcome [15]: inactive | outcome [7]: inactive | outcome [8]: inactive | outcome [16]: inactive | outcome [10]: inactive

C=C[C@](C)(O)CC[C@@H]1[C@@]2(C)CCCC(C)(C)[C@@H]2CC[C@@]1(C)O
outcome [1]: inactive | outcome [2]: inactive | outcome [3]: inactive | outcome [4]: inactive | outcome [5]: inactive | outcome [11]: inactive | outcome [12]: inactive | outcome [13]: inactive | outcome [7]: inactive | outcome [8]: inactive | outcome [16]: inactive | outcome [9]: inactive | outcome [10]: inactive

COc1c2ccoc2cc2oc(=O)ccc12
outcome [1]: inactive | outcome [2]: inactive | outcome [3]: inactive | outcome [4]: inactive | outcome [5]: inactive | outcome [14]: inactive | outcome [15]: inactive | outcome [7]: inactive | outcome [16]: inactive | outcome [9]: inactive | outcome [10]: inactive

C[Si](C)(C)O[Si](O)(O)O
outcome [1]: inactive | outcome [2]: inactive | outcome [3]: inactive | outcome [4]: inactive | outcome [5]: inactive | outcome [11]: inactive | outcome [12]: inactive | outcome [7]: inactive | outcome [16]: inactive | outcome [10]: inactive

CC(C)C(=O)C(C)C
outcome [1]: inactive | outcome [2]: inactive | AC50 [3]: 55.2 µM (active) | outcome [17]: inactive | AC50 [5]: 34.7 µM (active) | outcome [18]: inactive | outcome [11]: inactive | outcome [15]: inactive | outcome [7]: inactive | outcome [8]: inactive | outcome [16]: inactive | outcome [10]: inactive

CC/C=C\C/C=C\C/C=C\CCCCCCCC(=O)O
outcome [1]: inactive | outcome [2]: inactive | AC50 [3]: 62.7 µM (active) | outcome [4]: inactive | AC50 [5]: 160 µM (active) | outcome [12]: inactive | outcome [14]: inactive | outcome [7]: inactive | outcome [8]: inactive | outcome [9]: inactive | outcome [10]: inactive

CN(C)c1ccc(N=Nc2ccccc2C(=O)O)cc1
outcome [1]: inactive | outcome [2]: inactive | AC50 [3]: 16.4 µM (active) | outcome [4]: inactive | AC50 [5]: 9.33 µM (active) | outcome [14]: inactive | outcome [7]: inactive | outcome [8]: inactive | outcome [16]: inactive | AC50 [9]: 25.3 µM (active) | outcome [10]: inactive

CC(=O)OC(C)C
outcome [1]: inactive | outcome [2]: inactive | outcome [3]: inactive | outcome [4]: inactive | outcome [5]: inactive | outcome [13]: inactive | outcome [7]: inactive | outcome [16]: inactive | outcome [9]: inactive | outcome [10]: inactive
